Inconclusive results are not listed. Unmarked numbers belong to inactive results. The source made the active and inactive calls. The call rests on the fitted dose curve; in most records, active means well fitted curve in the direction sought with a large enough effect; inconclusive means small, poorly fitted or top-dose-only effect, or another doubt; inactive means no such curve, though single readings can be large; an effect the other way counts as inactive or inconclusive.
Assay: Primary qHTS for inhibitors of nuclear receptor binding SET domain protein 2 (NSD2) in an isogenic RCH-ACV NSD2 p.E1099K mutant (9B) (AID 1645876)
Conditions: RCH-ACV NSD2 E1099K (9B) viability, CellTiter-Glo, 72 h; series mostly up to 44.9 µM; activity change, negative = viability loss: at the top concentration
Further: nearly all actives have a fitted effect of over 70% in size.
On the % scale 0 is the no-effect control and ±100 the full control effect.

| SMILES | outcome | activity change, negative = viability loss | Potency |
| --- | --- | --- | --- |
| COC(=O)C1=CO[C@@H](O[C@@H]2O[C@H](CO)[C@@H](O)[C@H](O)[C@H]2O)[C@@H]2[C@@](C)(O)[C@@H](O)C[C@]12O | inactive [at 17.3 µM] | – | – |
| C[C@@H]1C(=O)O[C@H]2CC34[C@H]5C[C@@H](C(C)(C)C)C36[C@@H](OC(=O)[C@@H]6O)OC4(C(=O)O5)[C@]21O (stereo not given in full) | inactive | – | – |
| CC1(C)CCCC2(C)C(CO)C3CCC2C31 (stereo not given) | – | -0.746% | – |
| COC(=O)C[C@@H]1C(C(=O)O)=CO[C@@H](O[C@@H]2O[C@H](CO)[C@@H](O)[C@H](O)[C@H]2O)/C1=C\COC(=O)/C=C\c1ccccc1 | – | -19.1% [at 17.3 µM] | – |
| CC(C(=O)O)C1CCC2(C)C3C(=O)C=C4C(CCC(=O)C4(C)C)C3(C)CCC12C (stereo not given) | – | 2.38% [at 17.3 µM] | – |
| COc1ncc(-c2ccc3c(Nc4cc(Oc5cc(F)cc(F)c5)cc(C(=O)O)c4)c(S(=O)(=O)NC4CC4)cnc3c2)c(OC)n1 | – | – | inactive |
| C=C1CC/C=C(/CO)C(=O)C[C@@H]2[C@@H]1CC2(C)C | – | -8.47% | – |
| CC1CCC2(NC1)OC1C(=O)C3C4CCC5CC(O[C@@H]6O[C@H](CO)[C@@H](O)[C@H](O)[C@H]6O[C@@H]6O[C@@H](C)[C@H](O)[C@@H](O)[C@H]6O)CCC5(C)C4CCC3(C)C1C2C (stereo not given in full) | – | -21.9% [at 17.3 µM] | – |
| CC(C)CC(=O)OC[C@H]1O[C@@](COC(=O)CC(C)C)(O[C@H]2O[C@H](CO)[C@@H](O)[C@H](O)[C@H]2OC(=O)CC(C)C)[C@@H](OC(=O)CC(C)C)[C@@H]1O | – | -7.76% [at 17.3 µM] | – |
| CCCCCCc1cccc(NC(=O)[C@H](N)CCP(=O)(O)O)c1 | inactive [at 9.23 µM] | – | – |
| COc1ccc(C2=CC(=O)OC2Cc2ccc(O)cc2)c(O)c1 (stereo not given) | – | -12.8% | – |
| CNC(=O)[C@H]1O[C@@H](n2cnc3c(NCc4ccc(N)c(I)c4)ncnc32)[C@H](O)[C@@H]1O | – | -0.539% [at 9.23 µM] | – |
| C/C=C/C=C/C=C/C(=O)O[C@@H]1C=C(CO)C(O)(C(=O)O)[C@@]2(C)CCCC(C)(C)[C@H]12 (stereo not given in full) | – | -15.4% [at 17.3 µM] | – |
| COC1=CC(=O)O[C@@H](/C=C/c2ccccc2)[C@@H]1O | – | -0.0629% | – |
| O=c1c2ccccc2nc2n1CCC2O (stereo not given) | – | -4.8% [at 91.9 µM] | – |
| CC1CCC2(O1)C(C)(C)CC(O[C@@H]1O[C@H](CO[C@@H]3OC[C@](O)(CO)[C@H]3O)[C@@H](O)[C@H](O)[C@H]1O)CC2(C)O (stereo not given in full) | inactive [at 17.3 µM] | – | – |

| SMILES | outcome | activity change, negative = viability loss | Potency |
| --- | --- | --- | --- |
| CC(=O)OC1C(O)C(C)=C(CCC(C)CC(=O)O)C2(C)CCCC(C)(C)C12 (stereo not given) | – | 4.79% | – |
| Cc1cc(O)c(C(C)C)cc1O[C@@H]1O[C@H](CO)[C@@H](O)[C@H](O)[C@H]1O | – | 1.61% | – |
| CN[C@@H]1[C@@H](O)[C@@H](O[C@@H]2[C@@H](O)[C@H](O[C@H]3O[C@H](CN)[C@@H](O)[C@H](O)[C@H]3O)[C@@H](N)C[C@H]2NC(=O)[C@@H](O)CN)OC[C@]1(C)O | – | 2.3% | – |
| CC1CCC2(C(=O)OC3OC(CO)C(O)C(O)C3O)CCC3(C(=O)O)C(=CCC4C5(C)CCC(OC6OC(C)C(O)C(O)C6O)C(C)(C)C5CCC43C)C2C1C (stereo not given) | – | -7.44% [at 17.3 µM] | – |
| COc1cc(C/C(=C/NC(C)=O)N(CC(=O)Cc2ccccc2)C(C)=O)cc2c1OCO2 | – | -14.2% [at 17.3 µM] | – |
| COc1ccc2c(c1)OC[C@]1(O)c3cc4c(cc3O[C@H]21)OCO4 | – | -14.3% | – |
| CCOc1nc2cccc(C(=O)O)c2n1Cc1ccc(-c2ccccc2-c2noc(=O)[nH]2)cc1 | – | 1.56% | – |
| CC(C)CNC(=O)/C=C/CCCCc1ccc2c(c1)OCO2 | – | -5.25% | – |
| COC(=O)C12C(=O)C(C)=C(O)C1(C)C(C)=CC1C34CCC(OC3=O)C(C)(C)C4CCC12C (stereo not given) | inactive [at 17.3 µM] | – | – |
| CCNC(=O)[C@@H]1CCCN1C(=O)[C@H](CCCN=C(N)N)NC(=O)[C@H](CC(C)C)NC(=O)[C@@H](C)NC(=O)[C@H](Cc1ccc(O)cc1)NC(=O)[C@H](CO)NC(=O)[C@H](Cc1c[nH]c2ccccc12)NC(=O)[C@H](Cc1cnc[nH]1)NC(=O)[C@@H]1CCC(=O)N1 | – | 4.36% [at 17.3 µM] | – |
| CC(c1c[nH]c2ccccc12)C(O)C(=O)O (stereo not given) | inactive | – | – |
| C[C@@H]1C[C@H]2[C@@H]3CCC4=CC(=O)C=C[C@]4(C)[C@@]3(F)[C@@H](O)C[C@]2(C)[C@@]1(O)C(=O)COP(=O)(O)O | – | -23.7% | – |
| C=C[C@@]1(C)CC(=O)C2[C@](C)(O1)[C@@H](OC(C)=O)[C@@H](O)[C@H]1C(C)(C)CCC[C@]21C (stereo not given in full) | – | 1.01% [at 9.23 µM] | – |
| CC(=O)O[C@@H]1C[C@@]23C[C@@]24CC[C@H](OC2OC[C@@H](O)[C@H](O)[C@H]2O)C(C)(C)[C@@H]4CC[C@H]3[C@]2(C)CC3OC4(C[C@@H](C)C3[C@@]12C)OCC1(C)OC14 (stereo not given in full) | inactive [at 17.3 µM] | – | – |
| O=C1Nc2ccc(O)cc2O[C@H]1O[C@@H]1O[C@H](CO)[C@@H](O)[C@H](O)[C@H]1O | – | 2.88% | – |

Assay: Primary qHTS for inhibitors of nuclear receptor binding SET domain protein 2 (NSD2) in an RCH-ACV wild type WT cells (2C) (AID 1645877); further: potency means the concentration at half of the fitted maximal effect
Conditions: RCH-ACV (leukaemia line) NSD2 WT (2C) viability, CellTiter-Glo, 72 h; series mostly up to 44.9 µM; activity change, negative = cell killing: at the top concentration

| SMILES | activity change, negative = cell killing | Potency | outcome |
| --- | --- | --- | --- |
| CC1NC(=O)C(Cc2c[nH]c3ccccc23)NC1=O (stereo not given) | -12.2% | – | – |
| CC(O)C(O)/C=C/C=C/C(=O)O[C@@H]1C=C2COC(=O)[C@]2(O)[C@@]2(C)CCCC(C)(C)C12 (stereo not given in full) | -13.5% [at 17.3 µM] | – | – |
| CC1=C(C)C(=O)OC(C(C)C2C(O)CC3C4C5OC5C5(O)CC(OC6OC(CO)C(O)C(O)C6O)CC(O)C5(C)C4CCC32C)C1 (stereo not given) | -6.64% [at 17.3 µM] | – | – |
| N[C@H]1C[C@H]1c1ccc(-c2cccc(O)c2)cc1 | -22.1% | – | – |
| CC1CCC2C(C(=O)O)=CC3C(O)C(C)(C)CC123 (stereo not given) | -4% | – | – |
| COc1cc2c(cc1O)CCN[C@]21CS[C@@H]2c3c(OC(C)=O)c(C)c4c(c3[C@H](COC1=O)N1[C@@H]2[C@H]2c3c(cc(C)c(OC)c3O)C[C@@H]([C@@H]1O)N2C)OCO4 | – | 1.4 nM (active) | – |
| CC1CCC2C(C)(C)C(O)CCC2(C)C12Cc1c(O)cc3c(c1O2)CN=C3N (stereo not given) | -0.51% | – | – |
| C[C@@H]1O[C@@H](O[C@@H]2[C@@H](O)[C@@H](O)[C@H](O[C@@H]3[C@@H](O)[C@@H](O[C@]4(CO)O[C@H](CO)[C@@H](O)[C@@H]4OC(=O)/C=C/c4ccc(O)cc4)O[C@H](CO)[C@H]3OC(=O)/C=C/c3ccc(O)cc3)O[C@H]2C)[C@H](O)[C@H](O)[C@H]1O | 1.92% [at 9.23 µM] | – | – |
| O=C(OCc1cccc(O)c1O[C@@H]1O[C@H](CO)[C@@H](O)[C@H](O)[C@H]1O)C1(O)C(=O)C2C=CC1C1C=CC(=O)C(O)(C(=O)OCc3cccc(O)c3O[C@@H]3O[C@H](CO)[C@@H](O)[C@H](O)[C@H]3O)C21 (stereo not given in full) | -22.5% [at 9.23 µM] | – | – |
| COC(=O)C1=CO[C@@H](O[C@@H]2O[C@H](CO)[C@@H](O)[C@H](O)[C@H]2O)[C@@H]2[C@@](C)(O)[C@@H](O)C[C@]12O | – | – | inactive [at 17.3 µM] |
| C[C@@H]1C(=O)O[C@H]2CC34[C@H]5C[C@@H](C(C)(C)C)C36[C@@H](OC(=O)[C@@H]6O)OC4(C(=O)O5)[C@]21O (stereo not given in full) | – | – | inactive |
| CC1(C)CCCC2(C)C(CO)C3CCC2C31 (stereo not given) | 3.8% | – | – |
| COC(=O)C[C@@H]1C(C(=O)O)=CO[C@@H](O[C@@H]2O[C@H](CO)[C@@H](O)[C@H](O)[C@H]2O)/C1=C\COC(=O)/C=C\c1ccccc1 | -23.9% [at 17.3 µM] | – | – |
| CC(C(=O)O)C1CCC2(C)C3C(=O)C=C4C(CCC(=O)C4(C)C)C3(C)CCC12C (stereo not given) | 0.953% [at 17.3 µM] | – | – |
| COc1ncc(-c2ccc3c(Nc4cc(Oc5cc(F)cc(F)c5)cc(C(=O)O)c4)c(S(=O)(=O)NC4CC4)cnc3c2)c(OC)n1 | – | inactive | – |
| C=C1CC/C=C(/CO)C(=O)C[C@@H]2[C@@H]1CC2(C)C | -9.23% | – | – |
| CC1CCC2(NC1)OC1C(=O)C3C4CCC5CC(O[C@@H]6O[C@H](CO)[C@@H](O)[C@H](O)[C@H]6O[C@@H]6O[C@@H](C)[C@H](O)[C@@H](O)[C@H]6O)CCC5(C)C4CCC3(C)C1C2C (stereo not given in full) | -17.2% [at 17.3 µM] | – | – |

| SMILES | activity change, negative = cell killing | Potency | outcome |
| --- | --- | --- | --- |
| CC(C)CC(=O)OC[C@H]1O[C@@](COC(=O)CC(C)C)(O[C@H]2O[C@H](CO)[C@@H](O)[C@H](O)[C@H]2OC(=O)CC(C)C)[C@@H](OC(=O)CC(C)C)[C@@H]1O | -11.6% [at 17.3 µM] | – | – |
| CCCCCCc1cccc(NC(=O)[C@H](N)CCP(=O)(O)O)c1 | – | – | inactive [at 9.23 µM] |
| COc1ccc(C2=CC(=O)OC2Cc2ccc(O)cc2)c(O)c1 (stereo not given) | -19% | – | – |
| CNC(=O)[C@H]1O[C@@H](n2cnc3c(NCc4ccc(N)c(I)c4)ncnc32)[C@H](O)[C@@H]1O | 2.39% [at 9.23 µM] | – | – |
| C/C=C/C=C/C=C/C(=O)O[C@@H]1C=C(CO)C(O)(C(=O)O)[C@@]2(C)CCCC(C)(C)[C@H]12 (stereo not given in full) | -23.1% [at 17.3 µM] | – | – |
| COC1=CC(=O)O[C@@H](/C=C/c2ccccc2)[C@@H]1O | 0.903% | – | – |
| O=c1c2ccccc2nc2n1CCC2O (stereo not given) | -6.77% [at 91.9 µM] | – | – |
| CC1CCC2(O1)C(C)(C)CC(O[C@@H]1O[C@H](CO[C@@H]3OC[C@](O)(CO)[C@H]3O)[C@@H](O)[C@H](O)[C@H]1O)CC2(C)O (stereo not given in full) | – | – | inactive [at 17.3 µM] |
| CC(=O)OC1C(O)C(C)=C(CCC(C)CC(=O)O)C2(C)CCCC(C)(C)C12 (stereo not given) | 4.82% | – | – |
| Cc1cc(O)c(C(C)C)cc1O[C@@H]1O[C@H](CO)[C@@H](O)[C@H](O)[C@H]1O | – | – | inactive |
| CN[C@@H]1[C@@H](O)[C@@H](O[C@@H]2[C@@H](O)[C@H](O[C@H]3O[C@H](CN)[C@@H](O)[C@H](O)[C@H]3O)[C@@H](N)C[C@H]2NC(=O)[C@@H](O)CN)OC[C@]1(C)O | 0.32% | – | – |
| CC1CCC2(C(=O)OC3OC(CO)C(O)C(O)C3O)CCC3(C(=O)O)C(=CCC4C5(C)CCC(OC6OC(C)C(O)C(O)C6O)C(C)(C)C5CCC43C)C2C1C (stereo not given) | -7.57% [at 17.3 µM] | – | – |
| COc1cc(C/C(=C/NC(C)=O)N(CC(=O)Cc2ccccc2)C(C)=O)cc2c1OCO2 | -16.7% [at 17.3 µM] | – | – |
| COc1ccc2c(c1)OC[C@]1(O)c3cc4c(cc3O[C@H]21)OCO4 | -4.88% | – | – |
| CCOc1nc2cccc(C(=O)O)c2n1Cc1ccc(-c2ccccc2-c2noc(=O)[nH]2)cc1 | – | – | inactive |
| CC(C)CNC(=O)/C=C/CCCCc1ccc2c(c1)OCO2 | 3.35% | – | – |
| COC(=O)C12C(=O)C(C)=C(O)C1(C)C(C)=CC1C34CCC(OC3=O)C(C)(C)C4CCC12C (stereo not given) | 0.607% [at 17.3 µM] | – | – |

Reference: PubChem BioAssay (NCATS)
